Source: PubChem BioAssay (NCI)
About 83,000 compounds went through this panel and 20% of them were active in at least one assay; those are over-represented in the sample as a whole.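 96-well plates, one dose, 48 hours. Percent growth reported; active if below 10.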 The source made the active and inactive calls.

Legend:
Test in all cases: NCI-60 one-dose screen, 48 h (100 = growth as untreated, 0 = no growth, -100 = all killed)
Conditions in all cases: 10 µM unless noted
T-47D breast = system: T-47D breast
BT-549 breast = system: BT-549 breast
MDA-MB-435 melanoma = system: MDA-MB-435 melanoma
SW-620 colon = system: SW-620 colon
MCF7 breast = system: MCF7 breast
HCT-116 colon = system: HCT-116 colon
HCC-2998 colon = system: HCC-2998 colon
KM12 colon = system: KM12 colon

Measured: growth

COc1ccc(-c2cc(C(=O)N=Nc3c(O)[nH]c4ccccc34)no2)cc1
inactive: T-47D breast 98% | BT-549 breast 109% | MDA-MB-435 melanoma 102% | SW-620 colon 96.9% | MCF7 breast 95.1% | HCT-116 colon 100% | HCC-2998 colon 107% | KM12 colon 101%

CCN(CC)CC#CCOC(=O)[C@]1(C)CCC[C@@]2(C)[C@H]1CC(C=O)=C1C=C(C(C)C)CC[C@@H]12
inactive: T-47D breast 41.8% | BT-549 breast 53% | MDA-MB-435 melanoma 76.4% | SW-620 colon 57.2% | MCF7 breast 68.1% | HCT-116 colon 36.1% | HCC-2998 colon 94.6% | KM12 colon 55.3%

Nc1cccc(-c2nc3sccn3c2-c2ccnc(NCCCNS(=O)(=O)c3ccc(C(F)(F)F)cc3)n2)c1
active: T-47D breast -16.9% | BT-549 breast 0.811% | MDA-MB-435 melanoma -14.8% | MCF7 breast 2.11% | HCT-116 colon 3.07% | KM12 colon 1.52%
inactive: SW-620 colon 12.7% | HCC-2998 colon 18.1%

CC(C)C1=C[C@@]23CC[C@@H]4[C@](C)(CCC[C@@]4(C)C(=O)OCC#CCN4CCCC4)[C@H]2C[C@@H]1[C@H]1C(=O)OC(=O)[C@H]13
inactive: T-47D breast 73.9% | BT-549 breast 87.7% | MDA-MB-435 melanoma 102% | SW-620 colon 109% | MCF7 breast 84.7% | HCT-116 colon 88.8% | HCC-2998 colon 108% | KM12 colon 87.3%

Cc1ccc(SCN2CCN(c3cccc(Cl)c3)CC2)cc1
inactive: T-47D breast 86.7% | BT-549 breast 62.7% | MDA-MB-435 melanoma 89.7% | SW-620 colon 107% | MCF7 breast 85.2% | HCT-116 colon 91.6% | HCC-2998 colon 100% | KM12 colon 104%

COc1ccc2nc3cc(Cl)ccc3c(N3CCN(c4ccnc(N5CCOCC5)n4)CC3)c2c1
active: T-47D breast -37.9% | SW-620 colon 3.94% | MCF7 breast -82% | HCT-116 colon 1.63%
inactive: BT-549 breast 93.1% | MDA-MB-435 melanoma 57% | HCC-2998 colon 12.9% | KM12 colon 53.2%

O=C1c2cc3c(cc2-c2c1c1cc(Cl)c(Cl)cc1c(=O)n2CCCn1ccnc1)OCO3
active: T-47D breast 0.538% | MCF7 breast 1.23% | HCT-116 colon 3.49% | KM12 colon 6%
inactive: BT-549 breast 19.1% | MDA-MB-435 melanoma 18.5% | SW-620 colon 25.6% | HCC-2998 colon 28.6%

COc1ccc(/C(=C/c2ccc3ccccc3c2)c2nn[nH]n2)cc1OC
active: MDA-MB-435 melanoma -41%
inactive: T-47D breast 36.1% | BT-549 breast 40.3% | SW-620 colon 29.2% | MCF7 breast 52.3% | HCT-116 colon 17.7% | HCC-2998 colon 55.4% | KM12 colon 24.5%

CC(=O)Nc1ccc2c(c1)c(NC(C)=O)nn2C(=O)Nc1ccc(Cc2ccccc2)cc1
inactive: T-47D breast 82.5% | BT-549 breast 43% | MDA-MB-435 melanoma 82.2% | SW-620 colon 102% | MCF7 breast 89.6% | HCT-116 colon 61% | HCC-2998 colon 78.8% | KM12 colon 85.9%

Cc1sc2nc3[nH]/c(=C\c4ccc(Cl)cc4)c(=O)n3c(=O)c2c1C
inactive: T-47D breast 103% | BT-549 breast 105% | MDA-MB-435 melanoma 98% | SW-620 colon 102% | MCF7 breast 100% | HCT-116 colon 102% | HCC-2998 colon 107% | KM12 colon 108%

O=C(/C=C\c1cccc([N+](=O)[O-])c1)c1ccccc1
inactive: BT-549 breast 90.1% | MDA-MB-435 melanoma 65.7% | HCC-2998 colon 10.9%
active: T-47D breast -5.11% | SW-620 colon -30.1% | MCF7 breast -9.56% | HCT-116 colon -68.3% | KM12 colon -49.7%

CCCN(CCC)CN(CCC)CCC
inactive: T-47D breast 102% | BT-549 breast 91.4% | MDA-MB-435 melanoma 99.4% | SW-620 colon 103% | MCF7 breast 93% | HCT-116 colon 95.7% | HCC-2998 colon 104% | KM12 colon 101%

O=c1c2cccc3c(Nc4c(F)cccc4F)ccc(c32)c2nc3ccccc3n12
inactive: T-47D breast 52.7% | BT-549 breast 98.7% | MDA-MB-435 melanoma 111% | SW-620 colon 102% | MCF7 breast 20.4% | HCT-116 colon 98.4% | HCC-2998 colon 72.7% | KM12 colon 78.9%

NCCN1CCN(c2nccc(-c3ccc4ccccc4c3)n2)CC1
active: MDA-MB-435 melanoma -26.4% | SW-620 colon -37.9% | HCT-116 colon 3.52%
inactive: T-47D breast 43.1% | BT-549 breast 82.2% | MCF7 breast 51.2% | HCC-2998 colon 14% | KM12 colon 48.1%

COc1ccc(-c2cn3c(ccc4ccccc43)n2)cc1
inactive: T-47D breast 76.5% | BT-549 breast 97.8% | MDA-MB-435 melanoma 114% | SW-620 colon 97.5% | MCF7 breast 75.8% | HCT-116 colon 96.5% | HCC-2998 colon 109% | KM12 colon 95.2%

CCOC(=O)CC(C)=N
inactive: T-47D breast 109% | BT-549 breast 103% | MDA-MB-435 melanoma 113% | SW-620 colon 101% | MCF7 breast 95.6% | HCT-116 colon 102% | HCC-2998 colon 117% | KM12 colon 120%

CCOC(=O)c1c2c(n3ccc(NC(=O)CCN4CCOCC4)cc13)C(=O)c1ncccc1C2=O
inactive: T-47D breast 32.6% | BT-549 breast 58.3% | MDA-MB-435 melanoma 19.4% | SW-620 colon 37.2% | HCT-116 colon 21.8% | HCC-2998 colon 42.5% | KM12 colon 46.2%
active: MCF7 breast -31.7%

COCCCNc1nc(NC(=O)c2ccc(F)cc2C)cc(-c2cccnc2)n1
inactive: T-47D breast 89.4% | BT-549 breast 103% | MDA-MB-435 melanoma 103% | SW-620 colon 109% | MCF7 breast 103% | HCT-116 colon 101% | HCC-2998 colon 103% | KM12 colon 104%

CC/C(Cc1ccccc1)=C(\c1ccc(OCCN2CCCC2)cc1)c1ccc(OC(C)=O)cc1
inactive: T-47D breast 51.4% | BT-549 breast 93.8% | MDA-MB-435 melanoma 69.7% | SW-620 colon 89.9% | MCF7 breast 24.6% | HCT-116 colon 78.7% | HCC-2998 colon 56.3% | KM12 colon 70.7%

O=c1ccc2cc3ccccc3cc2[nH]1
inactive: T-47D breast 96.9% | BT-549 breast 108% | MDA-MB-435 melanoma 92.3% | SW-620 colon 97.4% | MCF7 breast 96.6% | HCT-116 colon 99.2% | HCC-2998 colon 83.3% | KM12 colon 101%

O=C1c2cc3c(cc2-c2c1c1cc(Cl)c(Cl)cc1c(=O)n2C[C@H](O)CO)OCO3
active: T-47D breast -20.2% | BT-549 breast -10.3% | MDA-MB-435 melanoma -24.8% | MCF7 breast -0.37% | HCT-116 colon -25.4% | HCC-2998 colon -5.57% | KM12 colon -21%
inactive: SW-620 colon 12.7%

Nc1nc2ccc(-c3nc4ccc5[nH]ncc5c4c4c3CCC4)cc2s1
inactive: T-47D breast 31.2% | BT-549 breast 47.1% | MCF7 breast 13% | HCT-116 colon 15.9% | HCC-2998 colon 50.9% | KM12 colon 25.1%
active: MDA-MB-435 melanoma -35.5% | SW-620 colon 6.95%

CC(=O)C1=C(O)C=C2Oc3c(C(=O)/C=C/c4c(Cl)cccc4Cl)c(O)c(C)c(O)c3[C@]2(C)C1=O
active: T-47D breast -20.2% | BT-549 breast -28.9% | MDA-MB-435 melanoma -11.6% | SW-620 colon 5.36% | MCF7 breast -11.2% | HCT-116 colon -26.8% | HCC-2998 colon -59.6% | KM12 colon -12.1%

CNC(=O)c1cc(Oc2ccc3nc(NC(=O)Nc4ccc(CN5CCOCC5)c(C(F)(F)F)c4)sc3c2)ccn1
active: MCF7 breast 6.95% | HCT-116 colon 6.2% | KM12 colon 6.28%
inactive: T-47D breast 22.7% | BT-549 breast 12.2% | MDA-MB-435 melanoma 13% | SW-620 colon 27.4% | HCC-2998 colon 32.3%

O=C(O)C(O)C(O)C(=O)O.[NH-]C1CCCCC1[NH-].[Pt+2] (stereo unspecified)
inactive: T-47D breast 105% | BT-549 breast 108% | MDA-MB-435 melanoma 104% | SW-620 colon 95% | MCF7 breast 91.9% | HCT-116 colon 95.1% | HCC-2998 colon 104% | KM12 colon 96.4%

O=C(COCc1c(-c2ccccc2)no[n+]1[O-])Nc1ccc(C(=O)/C=C/c2ccc3c(c2)OCO3)cc1
inactive: T-47D breast 94.1% | BT-549 breast 96% | MDA-MB-435 melanoma 95.3% | SW-620 colon 105% | MCF7 breast 92.2% | HCT-116 colon 73.1% | HCC-2998 colon 102% | KM12 colon 104%

CNCc1cccc2c1OCCOCCOCCN(C)S(=O)(=O)c1ccc(cc1)-c1cnc(N)c(n1)C(=O)N2
inactive: T-47D breast 47% | BT-549 breast 55.6% | MDA-MB-435 melanoma 46.2% | SW-620 colon 37.8% | MCF7 breast 42.2% | HCT-116 colon 15.4% | HCC-2998 colon 75.5% | KM12 colon 43.6%

Cc1cc(-c2nc3ccccc3s2)ccc1NC(=O)COc1ccc(Cl)cc1
inactive: T-47D breast 18.9% | BT-549 breast 105% | MDA-MB-435 melanoma 113% | SW-620 colon 106% | MCF7 breast 17.5% | HCT-116 colon 76.7% | HCC-2998 colon 91.8% | KM12 colon 118%

CCCCCC(=O)Oc1ccc(/C(=C(\C)c2ccccc2)c2ccc(OCCN(CC)CC)cc2)cc1
inactive: T-47D breast 39% | BT-549 breast 72.7% | MDA-MB-435 melanoma 70.3% | SW-620 colon 70.8% | MCF7 breast 29.6% | HCT-116 colon 50.7% | HCC-2998 colon 88.1% | KM12 colon 62%

c1c2c(cc3c1OCO3)Cc1cc3c(cc1Cc1cc4c(cc1C2)OCO4)OCO3
inactive: T-47D breast 108% | BT-549 breast 113% | MDA-MB-435 melanoma 105% | SW-620 colon 109% | MCF7 breast 90.8% | HCT-116 colon 115% | HCC-2998 colon 112% | KM12 colon 126%

CCOC(=O)/C=C/C(=O)[C@H](CC(C)C)NC(=O)[C@H](Cc1ccccc1)NC(=O)OCc1ccccc1
inactive: BT-549 breast 69.2% | MDA-MB-435 melanoma 75.8% | SW-620 colon 13.8% | MCF7 breast 19.7% | HCT-116 colon 47.6% | HCC-2998 colon 99.2% | KM12 colon 94.5%
active: T-47D breast 8.32%

CC1=CC(=O)CC(C)(C)[C@@]1(O)/C=C/[C@@H](C)O
inactive: T-47D breast 91.7% | BT-549 breast 105% | MDA-MB-435 melanoma 102% | SW-620 colon 105% | MCF7 breast 84.6% | HCT-116 colon 101% | HCC-2998 colon 94.7% | KM12 colon 102%
